# In PubChem BioAssay AID1671192 (National Center for Advancing Translational Sciences (NCATS), 2021):
# Records with an inconclusive call do not appear. Activity calls are given as the source filed them. The call rests on the fitted dose curve; in most records, active means well fitted curve in the direction sought with a large enough effect; inconclusive means small, poorly fitted or top-dose-only effect, or another doubt; inactive means no such curve, though single readings can be large or run the other way.
# Molecular target: Polyunsaturated fatty acid lipoxygenase ALOX15 (Homo sapiens) (UniProt P16050)
# Sequence (P16050 whole entry, looked up): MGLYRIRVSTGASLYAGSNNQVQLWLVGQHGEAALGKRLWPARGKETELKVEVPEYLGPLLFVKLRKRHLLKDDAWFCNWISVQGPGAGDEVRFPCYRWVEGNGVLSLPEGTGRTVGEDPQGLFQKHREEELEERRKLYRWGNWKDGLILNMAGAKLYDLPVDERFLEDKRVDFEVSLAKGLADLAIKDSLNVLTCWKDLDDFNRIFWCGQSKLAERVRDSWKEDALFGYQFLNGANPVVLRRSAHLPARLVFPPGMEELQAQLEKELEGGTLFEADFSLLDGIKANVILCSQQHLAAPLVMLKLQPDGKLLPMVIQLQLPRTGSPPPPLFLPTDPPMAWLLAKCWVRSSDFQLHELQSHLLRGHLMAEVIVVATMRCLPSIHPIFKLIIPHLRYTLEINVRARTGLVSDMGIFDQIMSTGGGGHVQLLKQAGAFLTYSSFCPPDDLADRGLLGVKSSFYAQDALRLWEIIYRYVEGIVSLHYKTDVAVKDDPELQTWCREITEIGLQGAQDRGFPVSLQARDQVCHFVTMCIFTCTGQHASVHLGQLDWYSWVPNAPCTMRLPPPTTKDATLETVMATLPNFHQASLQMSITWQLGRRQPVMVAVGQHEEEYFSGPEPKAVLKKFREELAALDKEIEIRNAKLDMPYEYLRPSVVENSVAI
# Assay: Counterscreen qHTS for inhibitors of human arachidonate 12S-lipoxygenase (ALOX12): ALOX15 Assay
# Details: purified ALOX15 enzyme activity; series mostly up to 110 µM
# Procedure, shortened: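 Xylenol orange–ferric complex formation, read as the 573 nm to 405 nm absorbance ratio, tracks product from 50 uM arachidonic acid turned over for 30 min at RT. Enzyme is 40 nM ALOX15, pH 7.5 HEPES buffer, compound-preincubated 15 min.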
row,Compound,outcome
1,CCC(=O)N1Cc2ccccc2CC2(CCCN(CC3CCNC3)C2)C1 (configuration not stated),inactive
2,COc1ccccc1C(=O)N1CCC(N2Cc3ccccc3C2=O)CC1,inactive
3,c1ccc2c(CN3CC(Oc4ccc5c(c4)OCO5)C3)cccc2c1,inactive
4,NCc1ccc(-c2cccc(C(F)(F)F)c2)cc1,inactive
5,CC(=O)N1CCN(c2ccc(Cl)nn2)C(=O)C1,inactive
6,COc1cccc(N2C(=O)NC(=NC3CCCCC3)C23CCN(C(=O)c2ccccc2OC)C3)c1 (configuration not stated),inactive
7,CCN1CCCC12Cc1ccccc1CN([S+](C)(=O)[O-])C2 (configuration not stated),inactive
8,COc1ccc(CN2CCC3(Cc4ccccc4CNC3=O)C2)c(O)c1 (configuration not stated),inactive
9,Cc1ccc(-c2ccccc2CN)c(C)c1,inactive
10,O=C(Nc1ccc(Cl)cc1Cl)c1c[nH]c2cccnc12,inactive
11,Cc1cc(Cl)ccc1-c1cccc(C=O)c1,inactive
12,Nc1ccccc1CN1CCCC2(Cc3ccccc3CNC2=O)C1 (configuration not stated),inactive
13,CCN(CC)CC(C)NC (configuration not stated),inactive
14,NCc1cccc(-c2ccc(F)cc2F)c1,inactive
15,CN1CCC(C(=O)N2Cc3ccccc3CC3(CCCN(CC4CCNC4)C3)C2)CC1 (configuration not stated),inactive
16,CCc1ccc(CN2CCC3(Cc4ccccc4CNC3=O)C2)s1 (configuration not stated),inactive
17,COc1ccc(CC(=O)N2Cc3ccccc3CC23CCCN([S+](C)(=O)[O-])C3)cc1 (configuration not stated),inactive
18,Cc1cc(C(=O)NCc2ccc(F)cc2)c2c(C3CCNC3)noc2n1 (configuration not stated),inactive
19,O=C(c1ccncc1)N1CCCC(c2nnc3n2CCNC3)C1 (configuration not stated),inactive

row,Compound,outcome
1,COc1cccc(N2C(=O)NC(=NC3CCCCC3)C23CCCN([S+](=O)([O-])c2cccc(C(F)(F)F)c2)C3)c1 (configuration not stated),inactive
2,O=Cc1ccccc1-c1cncc(C(=O)O)c1,inactive
3,NCC(=O)N1Cc2ccccc2CC2(CCN(CC3CCNC3)C2)C1 (configuration not stated),inactive
4,CSc1ccc(-c2ccc(C(=O)O)cc2)cc1,inactive
5,COc1ccc(-c2nc(C3CC3)nc3c2CN(C(=O)c2ccccc2F)CC3)cc1,inactive
6,COc1ccc(N2CC3CCC(C2)N3Cc2ccc(-c3cccnc3)cc2)cc1,inactive
7,CNC(C)c1ccc(Oc2ccccc2)cc1 (configuration not stated),inactive
8,CC(=O)Nc1ccc(CN2CCC(c3nc4ccc(C)cc4c(=O)[nH]3)CC2)cc1,inactive
9,CN1CC(=O)N(C2CCCNCC2)Cc2c(NCCO)ncnc21 (configuration not stated),inactive
10,COc1cccc([S+](=O)([O-])N2CCCC3(CC(c4cccnc4)=NO3)C2)c1 (configuration not stated),inactive
11,CC(C)[S+](=O)([O-])N1CCN(c2ccc(Cl)nn2)C(=O)C1,inactive
12,NCCCC(=O)N1CCC2(CC1)CN(C(=O)Cc1ccc(Cl)cc1)CCO2,inactive
13,CC(C)CNC(=O)c1cc(C2CC2)nc2onc(C3CCNCC3)c12,inactive
14,FC(F)(F)c1cccc(C2=NOC3(CCN(Cc4ccccc4)C3)C2)c1 (configuration not stated),inactive
15,COc1ccc(N2CC3CCC(C2)N3[S+](C)(=O)[O-])cc1,inactive
16,COc1ccccc1C(=O)N1CCn2c(nnc2C2CCNCC2)C1,inactive
17,C[S+](=O)([O-])N1Cc2ccccc2CC2(CCCN2CC2CCNCC2)C1 (configuration not stated),inactive
18,CCc1ccccc1CN1CCCC12Cc1ccccc1CNC2=O (configuration not stated),inactive
